In ChEMBL document CHEMBL1156829:
Several values for one entry are separate records, joined by “and”; a condition that tells them apart may be missing. Identical values can stand only once. Whole data set: some 5,400 compounds, median “IFI” near 2, cut for the highest 2% near 22. This excerpt belongs to a sample that is enriched for the highest values.

Assay: NOVARTIS: Inhibition Frequency Index (IFI) - the number of HTS assays where a compound showed > 50% inhibition/induction, expressed as a percentage of the number of assays in which the compound was tested.
Format: functional

Structure (SMILES)	IFI
COc1ccc(NC(=O)C2c3ccccc3C(=O)N(C3CCCC3)C2c2cccs2)cc1Cl (configuration not stated)	6.25%
O=S(=O)(NCCCCNc1ccnc2cc(Cl)ccc12)c1ccc(F)cc1	1.85%
NS(=O)(=O)c1ccc(CCNC(=O)/C=C/c2ccc3c(c2)OCO3)cc1	0%
CCOC(=O)c1ccc2c(c1)[n+](CC)c(/C=C/N(C)c1ccccc1)n2CC	7.41%
COc1ccc2nc(-c3ccccc3)cc(NCCN(C)C)c2c1	3.51%
CCOC(=O)C1=C(C)NC2=C(C(=O)C(C(=O)OCC)C(c3ccccc3OC)C2)C1c1sccc1C (configuration not stated)	3.49%
CC[n+]1c(/C=C/c2ccc(Cl)cc2)ccc2ccccc21	4.84%
CC(C)(C)OCCN(CC(O)CN(Cc1ccccc1)C(=O)NC(c1ccccc1)c1ccccc1)S(=O)(=O)c1ccccc1 (configuration not stated)	0.935%
CNC1=C(N(Cc2ccc(Cl)c(Cl)c2)C(C)=O)C(=O)c2ccccc2C1=O	14.3%
COc1ccc(C[C@H](N)C(=O)N[C@H]2[C@@H](O)[C@H](n3cnc4c(N(C)C)ncnc43)O[C@@H]2CO)cc1	30.8%
COc1ccc(C2(CNCC(O)c3cccc([N+](=O)[O-])c3)CCCC2)cc1OC (configuration not stated)	0%
Oc1c2c(nc3cc(-c4ccccc4)nn13)CCCC2	7.14%
c1ccc(CSc2nnc3c(n2)[nH]c2ccccc23)cc1	0% and 3.82%
Cc1ccc(Cn2c(N3CCC(C(=O)NCc4ccccn4)CC3)nc3ccccc32)cc1	0%
CC(NCc1ccccc1)c1cc(Cl)ccc1O (configuration not stated)	0%
O=C(C[n+]1cc(-c2ccccc2)n2c1CCC2)c1ccc(C2CCCCC2)cc1	12.5%
CC(=O)N(C1=C(N2CCOCC2)C(=O)c2ccccc2C1=O)c1cccc(Cl)c1	0%
COc1cccc(C(=O)Oc2ccccc2-c2nc3cc(C)ccn3c2NC(C)(C)CC(C)(C)C)c1	3.74%
CCOC(=O)c1c(N=Cc2cccc(OC)c2O)sc2c1CCN(C)C2	0%
Clc1ccccc1-c1nc([P+](c2ccccc2)(c2ccccc2)c2ccccc2)c(N2CCOCC2)o1	25.9%
Brc1ccc(-c2n(Cc3ccccc3)c3ccccc3[n+]2Cc2ccccc2)o1	15.4%
O=C(Nc1cccc(Oc2ccccc2)c1)NC(CN1CCCC1)c1ccccc1 (configuration not stated)	7.04%
Oc1ccc(C=NN=C(Nc2ccccn2)c2ccccn2)c(O)c1	23.1%
COc1cc(NC(C)CCCN(Cc2ccc(F)cc2)C(=O)CCc2ccccc2)c2ncccc2c1 (configuration not stated)	1.71%

Structure (SMILES)	IFI
CCOC(=O)N1CCN(C(=O)C(=O)NNC(=O)COc2ccc(Cl)cc2Br)CC1	0%
N#C/C(=C\C=C\c1ccc([N+](=O)[O-])o1)c1nc2ccccc2[nH]1	28.6%
CCN1/C(=C\C=C2/SC(=S)N(c3ccccc3)C2=O)C(C)(C)c2cc(-c3ccccc3)ccc21	25%
Cc1ccc(-c2c[n+](-c3ccccc3)c3n2CCCS3)cc1	7.69%
COc1cc(C(=O)NC2CC3CCC(C2)N3C2CC2)cc(OC)c1OC (configuration not stated)	0%
CCOc1cc(-c2nc3c(=O)n(C)c(=O)nc-3n(C)n2)ccc1OC(C)C	30.8%
CC[n+]1c(/C=C/C=C2\N(C)c3ccccc3C2(C)C)n(-c2ccccc2)c2ccc(C)cc21	21.4%
CCN1C(=Cc2sc3cc(NC(C)=O)ccc3[n+]2CC)C=Cc2cc(C)ccc21	7.69%
COc1cc(C(=O)NCCc2ccccn2)ccc1OC1CCN(CC(c2ccccc2)c2ccccc2)CC1	1.37%
CCCC(=O)N1CCN(c2nc(Cc3ccccc3)c3c(c2C#N)CC(C)(C)OC3)CC1	4.54%
CCOC(=O)c1c(-c2ccc3c(c2)OCO3)[nH]c2cccc(OC)c2c1=O	0%
COCC(=O)NCc1ccc(OC2CCN(CC(c3ccccc3)c3ccccc3)CC2)cc1	1.41%
CC[n+]1c(/C=C/C=C2\N(C)c3ccccc3C2(C)C)n(CCCOC(C)=O)c2ccccc21	14.3%
Cc1ccc(Nc2nc(NCc3ccccc3)c3ccccc3n2)cc1	0%
O=C(Cc1cccs1)N1CCN(c2ccccn2)CC1	2.35%
CCCCSc1oc(C)nc1[P+](c1ccccc1)(c1ccccc1)c1ccccc1	22.2%
CCN1/C(=C/c2cccc[n+]2C)C=Cc2ccccc21	8.33%
CCOC(=O)c1c(C)oc2c1C(=O)c1ccccc1C2=O	3.17%
COc1ccc(OC)c(NC(=O)c2cnn3c(C(F)(F)F)cc(-c4ccc(OC)c(OC)c4)nc23)c1	2.38%
c1ccc(C2=NN(c3ccccc3)C(c3ccc4c(c3)OCO4)N2c2ccc(N3CCOCC3)cc2)cc1 (configuration not stated)	23.1%
CC(C)COc1ccc(C(=O)N/C(=C/c2ccccc2)C(N)=O)cc1	0%
CCN1CCN(c2cc(C)c3cc(NC(=O)c4ccc(F)c([N+](=O)[O-])c4)ccc3n2)CC1	6.67%
N=c1c2ccccc2nnn1-c1ccc(C(F)(F)F)cc1	2.53%
